Screening results: PubChem BioAssay, Sanford-Burnham Center for Chemical Genomics
TROY signal inh = blocks TROY-dependent signaling in reporter cells; inhibition, % at 10 µM; AID 1347056; Q293 LMP1-TROYcd NF-kB luciferase reporter, 4 h; actives 0.98% (n = 360,000);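 active = compounds whose plate-normalised and pattern-corrected inhibition of the luciferase reporter signal at the single screening dose is 50% or more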
CF NFkB block = cystic fibrosis NF-kB activation inhibition; inhibition, % at 5 µM; actives 0.86% (n = 360,000); KKLEB NF-kB-GFP reporter, PAF-induced, GFP fluorescence overnight;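 active = at least 50% inhibition at 5 µM, scaled per plate between neutral and stimulator controls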;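 note: PAF is a Pseudomonas aeruginosa culture filtrate used as stimulus; plate controls were PAF-stimulated DMSO wells for no effect and unstimulated DMSO wells for full effect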
Peg3 promoter = Peg3 promoter activity inhibition | AID 588405 | HeLa PEG-Prom luciferase reporter, luminescence, overnight | inhibition, % at 20 µM | actives 1.7% (n = 360,000);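 active = inhibition of at least 50% at 20 µM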
TWEAK Fn14 block = TWEAK-Fn14 signaling inhibition; TWEAK-stimulated Fn14 reporter cells, luciferase luminescence, 8 h; inhibition, % at 10 µM; actives 2% (n = 360,000); in the data active = inhibition above about 50%
KKLEB tox = counter-screen for CF NF-kB inhibitors: cytotoxicity. KKLEB CF airway cells viability, ATPlite luminescence, overnight; stronger effect = lower value; cells stimulated with P. aeruginosa culture filtrate. activity change (cytotoxicity), % at 5 µM. actives 0.36% (n = 360,000);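 active = corrected activity change at or below -50% at 5 µM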
HIF-2a block = inhibitors of HIF-2a | 786-0 RCC cells HIF-2a reporter, luciferase luminescence, overnight | inhibition, % at 18.8 µM | actives 0.72% (n = 360,000) | AID 624352;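 active = inhibition of the luminescence signal of 40% or more relative to plate controls, in a single-dose primary screen at 18.75 µM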
CF NFkB conf = confirmation of cystic fibrosis induced NF-kB inhibitors. actives 64% (n = 1,300). KKLEB CF airway cells, PAF-induced NF-kB-GFP fluorescence, overnight. shares compounds with CF NFkB block. inhibition, % at 5 µM; in the data active = inhibition above about 40%;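 note: stimulus PAF is a Pseudomonas aeruginosa filtrate and not platelet activating factor; plate controls were DMSO wells with stimulus for no effect and unstimulated DMSO wells for full effect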
* marks the source's active call; other numbers are inactive results; / = no result shown. The list is not random: actives were taken first. Their share in the collection is about 4%.

SMILES | TROY signal inh | CF NFkB block | Peg3 promoter | TWEAK Fn14 block | KKLEB tox | HIF-2a block | CF NFkB conf
Brc1ccc2[nH]c3c(c2c1)CCC3 | 9 | 3 | 14 | -53 | -2 | -17 | /
CN1C(=O)/C(=C\c2ccccc2OCc2ccccc2)SC1=S | 14 | 39 | -1 | 7 | -18 | 22 | /
O=C1NC(=S)N/C1=C\c1cccnc1 | 32 | 54* | 15 | 50* | -2 | 18 | 64*
CCCC(=O)O[C@]1(C(=O)CCl)[C@@H](C)C[C@H]2[C@@H]3CCC4=CC(=O)C=C[C@]4(C)[C@@]3(F)C(=O)C[C@@]21C | 17 | 91* | -2 | -33 | -3 | 31 | 2
CC(=O)OCC(=O)C1(O)CCC2C3CCC4=CC(=O)CCC4(C)C3(Cl)C(O)CC21C (configuration not stated) | 21 | 77* | -5 | -25 | 17 | 14 | -12
O=C1Nc2ccccc2C1Cc1ccccc1 (configuration not stated) | -20 | -9 | 3 | -4 | 5 | 3 | /
COc1ccc(/C=C/C(=O)c2cc(F)ccc2OC(=O)c2ccccc2OC)cc1OC | 55* | 71* | 52* | 77* | -23 | 76* | 43*
COc1ccc(N2C[C@H](C)[C@@H](CC(=O)Nc3ccc(Br)cc3)C2=O)cc1 | 4 | -7 | 15 | -16 | 3 | 10 | /
COc1ccc(NC(=O)NNC(=O)COc2ccc3cc(Br)ccc3c2)c(OC)c1 | -1 | 52* | 22 | 17 | -42 | 11 | 1
Cc1ccc(COC(=O)c2cccc(S(=O)(=O)N3CCCCC3)c2)cc1 | 4 | 29 | 13 | 15 | 7 | -11 | /
Cc1nc2cc(N3CCOCC3)c(NC(=O)C3CC3)cc2c(=O)n1Cc1ccccc1 | -15 | 4 | -11 | -22 | -8 | 8 | /
COc1cccc(C=NNC(=O)c2ccncc2)c1O | -12 | -20 | 29 | 6 | 11 | 15 | /
CCOc1cccc2sc(NC(=O)CCS(=O)(=O)c3ccccc3)nc12 | -1 | 59* | 53* | 4 | -19 | -57 | 26
O=C(Nc1ccccc1)Nc1ncc([N+](=O)[O-])s1 | 47 | 57* | -142 | 81* | -42 | -136 | 87*
Cc1ccsc1CN(C)c1ncnc2ccc(-c3ccoc3)cc12 | 30 | 84* | 19 | 68* | -16 | 2 | 97*
O=C(CCN1C(=O)C2CC=CCC2C1=O)Nc1nccs1 (configuration not stated) | 5 | -17 | 8 | 14 | 17 | -2 | /
CCOC(=O)c1c(-c2ccc(C)cc2)csc1NC(=O)c1ccc(N2C(=O)CCC2=O)cc1 | 1 | 58* | 5 | 4 | -41 | 10 | 55*
COc1ccc(NC(=O)COC(=O)c2c(NC(C)=O)sc(C)c2C)cc1 | -52 | 56* | 4 | -28 | -45 | -9 | 24
CNC(=O)c1cc(NC(=O)N(CCC#N)CCN(C(=O)NC(Cc2ccccc2)C(=O)NC(CC(C)C)C(=O)NC)c2ccccc2)ccc1OC (configuration not stated) | 9 | -3 | 6 | -13 | -11 | 1 | /
O=C(Oc1cc(=O)oc2ccccc12)c1cccnc1Cl | -1 | 18 | 3 | -4 | -6 | 23 | /
CS(=O)(=O)c1ccc(C(=O)OCC(=O)N2CCOCC2)cc1[N+](=O)[O-] | 3 | 43 | 0 | 40 | -7 | 6 | /
CCCNC(=O)Nc1ccc2c(c1)OC[C@H](C)N(C(=O)C1CCCCC1)C[C@@H](C)[C@H](OC)CN(C)C2=O | / | / | / | / | / | 12 | /
CC(C)OC(=O)CSc1nc(N2CCOCC2)c2c(c1C#N)CC(C)(C)OC2 | -2 | 9 | 37 | 7 | -4 | 19 | /
C=C1CC[C@@H]2[C@](C)(CO)[C@H](O)CC[C@@]2(C)[C@@H]1C/C=C1/C(=O)OCC1O (some centres not stated) | -12 | 54* | -20 | 20 | -19 | 22 | 15
Cn1cccc1C(=O)OCC(=O)NCc1ccc2c(c1)OCO2 | -31 | 5 | -69 | -19 | -14 | -67 | /
SMILES | TROY signal inh | CF NFkB block | Peg3 promoter | TWEAK Fn14 block | KKLEB tox | HIF-2a block | CF NFkB conf
CC1CCCCN1c1ncnc(N)c1[N+](=O)[O-] (configuration not stated) | 37 | 74* | 9 | 61* | 0 | 14 | 64*
O=C(Cc1ccccc1Cl)c1ccccc1 | -18 | 1 | -8 | 0 | 19 | -11 | /
O=C(Nc1ccccc1N1CCOCC1)c1cccc(NS(=O)(=O)c2ccc(F)c(F)c2)c1 | 15 | 13 | 7 | 22 | 0 | 7 | /
COc1ccc(NC(=O)c2cccc3c(-c4cnn(C)c4)coc23)cc1 | -42 | -13 | -67 | -2 | 7 | -54 | /
COc1ccccc1NC(=O)N1CCC(C(=O)c2ccc(F)cc2)CC1 | -4 | -2 | 7 | 9 | 11 | -8 | /
COc1ccc(C(=O)N(C)CCOc2ccc(Cl)cc2)cc1S(=O)(=O)N1CCCC1 | -7 | -17 | 7 | -2 | 17 | -1 | /
OCCN1CCN(c2ncnc3ccc(Br)cc23)CC1 | 27 | 53* | -9 | 49 | -9 | 27 | 67*
COCCn1c(C)cc(C(=O)COc2nc3ccccc3nc2C)c1C | -16 | 3 | 7 | 19 | -13 | -1 | /
COc1cccc(N2CCN(c3ccc4nnc(CCC(=O)N5CCC(C)CC5)n4n3)CC2)c1 | 4 | 2 | 21 | -9 | 0 | 12 | /
COc1ccc(-c2nc(NC(=O)c3ccc(OCC(=O)Nc4ccc(F)cc4)c(OC)c3)sc2C)cc1 | 13 | 54* | 18 | 18 | -45 | 8 | 72*
O=C(O)/C=C/c1ccc2c(-c3ccccc3)onc2c1 | 1 | 59* | 29 | 20 | -16 | 4 | 74*
CCOC(=O)C1CCN(c2cc3c(cc2NC(=O)c2ccc(OC)c(OC)c2)n(C)c(=O)n3C)CC1 | -12 | 54* | 45 | 11 | 9 | -9 | 23
Cc1c(NC(=O)COC(=O)c2ccccc2O)c(=O)n(-c2ccccc2)n1C | -3 | -16 | 1 | -10 | -11 | 9 | /
